# The supplement of paper PMC10849652
# The full data set covers some 7,900 targets. This sample favours those with a hit. About 0.6% of all pairs of compound and target were hits.
# What was measured:
# Experiment in all cases: log2 fold change, soluble protein after heating vs DMSO (PISA); higher = thermal stabilisation; K562 cells, 10 uM, 30 min; active = over 0.2 and 3.5 SD of the protein, either way, in both replicates (recomputed)
# [1] = compound: C#Cc1cccc(Nc2ncnc3cc(OCCOC)c(OCCOC)cc23)c1 [erlotinib]
# Outline: (§1)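 K562 cells at 2×10^6 cells/mL were treated for 30 min with 10 μM compound, and aliquots were heated for 3 min over 48°C-58°C before pooling. Extraction used PBS with 0.5% NP-40 at 4°C, and soluble protein was the supernatant after 21,000xg for 90 min, measured by TMTpro 16plex LC-MS/MS with channel sums equalised. Thermal stability values, relative to control samples and from duplicates, are log2 fold changes.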
# [2] = compound: C/C(=N\NC(=O)C1=CC(=CC=C1)S(=O)(=O)N2CCOCC2)/C3=C(C=CC(=C3)Cl)O
# Outline: as §1
# [3] = compound: C1=CC(=C(C=C1Cl)C2=NC3=NC=CN=C3C(=N2)NC4=CC=NC=C4)F
# Outline: as §1
# [4] = compound: C1=CC(=CC=C1C2=NC3=C(N2)C=C(C=C3)C(=O)N)OC4=CC=C(C=C4)Cl
# Outline: as §1
# [5] = compound: C1=CC2=C(C=CC(=C2)/C=C\3/C(=O)NC(=NCC4=CC=CS4)S3)N=C1
# Outline: as §1
# [6] = compound: C1=CC2=NC=CN=C2C=C1/C=C/3\C(=O)NC(=O)S3
# Outline: as §1
# [7] = compound: C1=CC=C(C=C1)C2=NC(=C(N2)C3=CC=NC=C3)C4=CC(=C(C=C4)Cl)O
# Outline: as §1
# [8] = compound: C1=CC=C2C(=C1)C3=NNC4=CC=CC(=C43)C2=O
# Outline: as §1
# [9] = compound: C1CCN(C1)C(=O)NC2=CC=CC(=C2)NC3=NC=C(C(=N3)NCCC4=CN=CN4)Br
# Outline: as §1
# [10] = compound: C1CN(CCC1(CC2=CC=C(C=C2)Cl)N)C3=NC=NC4=C3C=CN4
# Outline: as §1
# [11] = compound: C=CC(=O)N1CCC[C@@H](n2nc(-c3ccc(Oc4ccccc4)cc3)c3c(N)ncnc32)C1 [ibrutinib]
# Outline: as §1
# [12] = compound: CC(=O)c1cnc2ccc(-c3cc(Cl)c(O)c(Cl)c3)nc2c1N[C@H]1CC[C@H](CN(C)C)CC1
# Outline: as §1
# [13] = compound: CC(C)(C)Cn1c(N)nc2ccc(-c3[nH]c(C(C)(C)C)nc3-c3ccc(F)cc3)nc21 [ralimetinib]
# Outline: as §1
# [14] = compound: CC(C)(O)CC(=O)NCCn1ccc2ncnc(Nc3ccc(Oc4cccc(C(F)(F)F)c4)c(Cl)c3)c21
# Outline: as §1
# [15] = compound: CC(C)C1=C2N=C(C=C(N2N=C1)NCC3=CC=CC=C3)NCCCCCCN
# Outline: as §1
# [16] = compound: CC(C)C[C@@H](C=O)NC(=O)[C@H](CC(C)C)NC(=O)[C@H](CC(C)C)NC(=O)OCc1ccccc1
# Outline: as §1
# [17] = compound: CC1=C(C2=C(C=C1)C(=O)C3=CC=CC=C3N2CCCN)C
# Outline: as §1
# [18] = compound: C1COCCN1CCN2C3=CC=CC=C3N=C2NC(=O)C4=CC(=CC=C4)[N+](=O)[O-] [IRAK-1-4 Inhibitor I]
# Outline: as §1
# [19] = compound: CC(C)N(C[C@H]1O[C@@H](n2cnc3c(N)ncnc32)[C@H](O)[C@@H]1O)[C@H]1C[C@@H](CCc2nc3cc(C(C)(C)C)ccc3[nH]2)C1 [pinometostat]
# Outline: as §1
# [20] = compound: CC1=C(C(CC(=O)N1)C2=CC=C(C=C2)C(F)(F)F)C(=O)NC3=C(C=C4C(=C3)C=NN4)F
# Outline: as §1
# UniProt Q96G25, sequence (Q96G25 whole entry, looked up): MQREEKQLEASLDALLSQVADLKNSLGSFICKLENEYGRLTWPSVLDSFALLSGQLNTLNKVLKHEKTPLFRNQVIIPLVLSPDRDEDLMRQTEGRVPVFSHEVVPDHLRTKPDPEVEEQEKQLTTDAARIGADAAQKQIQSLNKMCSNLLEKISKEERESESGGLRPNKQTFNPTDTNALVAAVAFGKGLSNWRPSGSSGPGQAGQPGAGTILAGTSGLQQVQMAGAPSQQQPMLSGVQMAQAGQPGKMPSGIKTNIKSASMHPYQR
# UniProt Q8WVP7, sequence (Q8WVP7 whole entry, looked up): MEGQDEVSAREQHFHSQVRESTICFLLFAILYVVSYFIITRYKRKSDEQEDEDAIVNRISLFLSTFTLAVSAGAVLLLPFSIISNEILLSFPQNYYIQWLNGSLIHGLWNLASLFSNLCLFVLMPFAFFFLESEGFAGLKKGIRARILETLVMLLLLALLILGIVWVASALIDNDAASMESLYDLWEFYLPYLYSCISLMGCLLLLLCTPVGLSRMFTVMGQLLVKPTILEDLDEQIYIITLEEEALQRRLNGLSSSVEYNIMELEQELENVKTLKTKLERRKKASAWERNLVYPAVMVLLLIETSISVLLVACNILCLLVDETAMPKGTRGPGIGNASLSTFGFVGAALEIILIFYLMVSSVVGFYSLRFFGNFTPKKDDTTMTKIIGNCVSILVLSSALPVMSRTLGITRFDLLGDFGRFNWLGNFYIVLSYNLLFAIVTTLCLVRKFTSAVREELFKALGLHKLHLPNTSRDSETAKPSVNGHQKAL
# UniProt Q9NUN5, sequence (Q9NUN5 whole entry, looked up): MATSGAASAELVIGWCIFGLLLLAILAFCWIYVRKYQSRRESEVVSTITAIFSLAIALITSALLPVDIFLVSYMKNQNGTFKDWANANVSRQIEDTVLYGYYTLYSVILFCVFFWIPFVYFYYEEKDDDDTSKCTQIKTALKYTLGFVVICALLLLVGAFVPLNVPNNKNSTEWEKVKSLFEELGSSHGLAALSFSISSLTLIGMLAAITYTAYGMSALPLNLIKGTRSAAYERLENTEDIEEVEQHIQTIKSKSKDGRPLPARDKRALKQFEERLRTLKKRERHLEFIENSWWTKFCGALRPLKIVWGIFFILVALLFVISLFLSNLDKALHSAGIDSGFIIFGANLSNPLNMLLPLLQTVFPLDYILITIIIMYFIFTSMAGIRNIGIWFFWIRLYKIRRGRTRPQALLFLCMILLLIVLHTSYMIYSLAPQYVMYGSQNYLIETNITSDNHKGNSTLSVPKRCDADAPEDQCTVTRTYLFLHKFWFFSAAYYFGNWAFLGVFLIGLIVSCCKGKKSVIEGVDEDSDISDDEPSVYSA
# UniProt Q07820, sequence (Q07820 whole entry, looked up): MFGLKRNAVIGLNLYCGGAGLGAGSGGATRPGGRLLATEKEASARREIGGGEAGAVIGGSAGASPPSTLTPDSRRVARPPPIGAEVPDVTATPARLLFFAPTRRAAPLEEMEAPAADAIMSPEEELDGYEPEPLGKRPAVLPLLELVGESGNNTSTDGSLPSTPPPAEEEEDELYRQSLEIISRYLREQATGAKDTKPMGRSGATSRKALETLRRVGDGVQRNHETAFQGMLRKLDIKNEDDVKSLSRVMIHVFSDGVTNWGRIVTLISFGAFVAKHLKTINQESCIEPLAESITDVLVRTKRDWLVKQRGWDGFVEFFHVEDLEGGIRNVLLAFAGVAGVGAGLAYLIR
# UniProt Q92551, sequence (Q92551 whole entry, looked up): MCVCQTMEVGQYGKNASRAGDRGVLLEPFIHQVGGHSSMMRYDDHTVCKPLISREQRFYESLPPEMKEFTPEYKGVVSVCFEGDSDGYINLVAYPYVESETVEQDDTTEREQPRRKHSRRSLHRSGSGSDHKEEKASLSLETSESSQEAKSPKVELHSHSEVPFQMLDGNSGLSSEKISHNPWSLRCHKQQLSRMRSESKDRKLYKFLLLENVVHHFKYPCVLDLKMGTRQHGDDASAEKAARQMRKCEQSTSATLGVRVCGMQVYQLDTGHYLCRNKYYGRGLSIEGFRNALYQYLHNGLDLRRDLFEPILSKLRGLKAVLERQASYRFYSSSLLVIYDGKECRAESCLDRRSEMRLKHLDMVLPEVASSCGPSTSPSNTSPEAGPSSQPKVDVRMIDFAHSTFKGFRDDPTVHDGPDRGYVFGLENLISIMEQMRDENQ
# UniProt Q96GX5, sequence (Q96GX5 whole entry, looked up): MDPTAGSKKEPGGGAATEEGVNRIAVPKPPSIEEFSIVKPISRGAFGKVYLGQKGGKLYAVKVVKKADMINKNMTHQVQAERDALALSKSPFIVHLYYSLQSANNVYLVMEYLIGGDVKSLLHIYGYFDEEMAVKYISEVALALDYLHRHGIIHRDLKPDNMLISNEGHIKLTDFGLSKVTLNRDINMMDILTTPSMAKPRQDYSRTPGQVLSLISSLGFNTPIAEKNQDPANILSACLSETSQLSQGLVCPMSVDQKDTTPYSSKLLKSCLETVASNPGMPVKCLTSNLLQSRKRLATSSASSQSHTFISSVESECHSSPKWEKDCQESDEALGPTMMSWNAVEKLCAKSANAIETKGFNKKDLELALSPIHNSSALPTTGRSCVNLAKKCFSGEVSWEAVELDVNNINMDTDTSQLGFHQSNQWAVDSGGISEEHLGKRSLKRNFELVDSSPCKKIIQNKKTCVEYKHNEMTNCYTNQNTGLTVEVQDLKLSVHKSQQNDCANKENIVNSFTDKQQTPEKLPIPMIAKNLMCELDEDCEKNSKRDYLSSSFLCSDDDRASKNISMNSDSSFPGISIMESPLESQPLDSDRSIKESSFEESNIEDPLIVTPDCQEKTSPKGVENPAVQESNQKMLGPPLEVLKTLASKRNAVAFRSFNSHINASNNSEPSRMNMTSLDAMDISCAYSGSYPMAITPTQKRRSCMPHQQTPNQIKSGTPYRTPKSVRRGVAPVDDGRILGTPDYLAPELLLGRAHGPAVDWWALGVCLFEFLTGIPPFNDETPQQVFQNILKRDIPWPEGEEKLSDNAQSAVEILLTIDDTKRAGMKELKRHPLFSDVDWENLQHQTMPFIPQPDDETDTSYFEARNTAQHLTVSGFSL
# UniProt Q9NVC6, sequence (Q9NVC6 whole entry, looked up): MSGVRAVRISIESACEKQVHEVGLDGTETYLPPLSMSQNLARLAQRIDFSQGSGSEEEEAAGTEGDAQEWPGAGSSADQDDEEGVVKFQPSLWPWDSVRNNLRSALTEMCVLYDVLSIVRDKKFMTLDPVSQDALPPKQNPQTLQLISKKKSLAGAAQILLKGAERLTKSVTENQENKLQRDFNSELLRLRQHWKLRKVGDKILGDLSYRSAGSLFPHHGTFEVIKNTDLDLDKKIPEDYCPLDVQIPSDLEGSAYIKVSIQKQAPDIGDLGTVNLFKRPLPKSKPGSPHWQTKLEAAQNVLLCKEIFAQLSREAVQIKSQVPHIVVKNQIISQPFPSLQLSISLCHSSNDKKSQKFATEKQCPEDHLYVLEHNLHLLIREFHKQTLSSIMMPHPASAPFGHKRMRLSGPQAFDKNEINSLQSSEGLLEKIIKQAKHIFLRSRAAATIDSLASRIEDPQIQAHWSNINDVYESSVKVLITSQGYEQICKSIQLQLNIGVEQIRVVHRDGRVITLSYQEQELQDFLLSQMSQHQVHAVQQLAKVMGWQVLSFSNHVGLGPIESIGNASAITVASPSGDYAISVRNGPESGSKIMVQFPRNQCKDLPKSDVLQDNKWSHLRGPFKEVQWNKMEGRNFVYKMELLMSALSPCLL
# UniProt Q9BQD3, sequence (Q9BQD3 whole entry, looked up): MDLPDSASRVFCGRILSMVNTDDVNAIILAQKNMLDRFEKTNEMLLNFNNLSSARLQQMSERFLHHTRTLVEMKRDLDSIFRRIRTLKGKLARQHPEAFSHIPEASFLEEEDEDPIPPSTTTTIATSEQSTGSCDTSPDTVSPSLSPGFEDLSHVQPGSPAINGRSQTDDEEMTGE
# UniProt O15066, sequence (O15066 whole entry, looked up): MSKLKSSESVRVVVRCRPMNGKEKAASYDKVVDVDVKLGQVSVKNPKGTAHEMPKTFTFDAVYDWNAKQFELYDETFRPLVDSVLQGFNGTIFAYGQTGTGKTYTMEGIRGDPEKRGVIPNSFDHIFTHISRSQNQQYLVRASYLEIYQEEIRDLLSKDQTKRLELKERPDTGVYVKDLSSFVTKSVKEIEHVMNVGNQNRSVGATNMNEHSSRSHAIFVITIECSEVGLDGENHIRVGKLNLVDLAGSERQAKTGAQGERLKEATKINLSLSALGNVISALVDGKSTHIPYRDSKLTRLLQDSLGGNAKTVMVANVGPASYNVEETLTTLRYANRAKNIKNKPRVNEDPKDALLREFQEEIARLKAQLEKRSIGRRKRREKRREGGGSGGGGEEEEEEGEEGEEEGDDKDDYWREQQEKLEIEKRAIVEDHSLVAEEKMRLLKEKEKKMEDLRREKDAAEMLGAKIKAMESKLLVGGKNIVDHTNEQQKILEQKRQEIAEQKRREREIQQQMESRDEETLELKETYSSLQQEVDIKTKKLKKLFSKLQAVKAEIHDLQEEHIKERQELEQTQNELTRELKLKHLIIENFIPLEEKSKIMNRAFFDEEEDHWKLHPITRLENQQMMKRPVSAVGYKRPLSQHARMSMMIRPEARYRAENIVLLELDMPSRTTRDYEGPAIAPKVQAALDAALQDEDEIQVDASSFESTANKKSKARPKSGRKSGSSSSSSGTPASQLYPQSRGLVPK
# UniProt P53778, sequence (P53778 whole entry, looked up): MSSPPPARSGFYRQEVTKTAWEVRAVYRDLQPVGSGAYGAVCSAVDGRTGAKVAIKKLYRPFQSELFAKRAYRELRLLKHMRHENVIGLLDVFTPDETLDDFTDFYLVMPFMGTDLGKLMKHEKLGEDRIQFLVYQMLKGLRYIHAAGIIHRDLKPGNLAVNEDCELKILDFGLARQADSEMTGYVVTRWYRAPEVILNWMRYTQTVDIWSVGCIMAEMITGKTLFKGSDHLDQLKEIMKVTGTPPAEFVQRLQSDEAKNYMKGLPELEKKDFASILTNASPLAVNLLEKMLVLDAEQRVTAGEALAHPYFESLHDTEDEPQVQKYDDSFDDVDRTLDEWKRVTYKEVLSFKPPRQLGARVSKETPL
Target,log2 fold change [1],log2 fold change [2],log2 fold change [3],log2 fold change [4],log2 fold change [5],log2 fold change [6],log2 fold change [7],log2 fold change [8],log2 fold change [9],log2 fold change [10],log2 fold change [11],log2 fold change [12],log2 fold change [13],log2 fold change [14],log2 fold change [15],log2 fold change [16],log2 fold change [17],log2 fold change [18],log2 fold change [19],log2 fold change [20]
KXD1 (UniProt Q9BQD3),0.069 (inactive),0.018 (inactive),0.011 (inactive),-0.005 (inactive),0.083 (inactive),0.024 (inactive),0.01 (inactive),0.018 (inactive),0.022 (inactive),0.036 (inactive),0.092 (inactive),-0.073 (inactive),-0.053 (inactive),0.034 (inactive),-0.181 (inactive),0.041 (inactive),0.057 (inactive),,,
MDN1 (UniProt Q9NU22),0.063 (inactive),0.11 (inactive),0.02 (inactive),-0.025 (inactive),0.144 (inactive),0.037 (inactive),0.02 (inactive),-0.022 (inactive),-0.025 (inactive),0 (inactive),-0.046 (inactive),-0.126 (inactive),-0.015 (inactive),-0.24 (inactive),-0.22 (inactive),-0.029 (inactive),0.005 (inactive),-0.011 (inactive),-0.009 (inactive),0.006 (inactive)
LMBR1 isoform 3 (UniProt Q8WVP7),0.148 (inactive),-0.016 (inactive),-0.034 (inactive),0.071 (inactive),-0.046 (inactive),0.081 (inactive),-0.14 (inactive),-0.013 (inactive),0.037 (inactive),0.15 (inactive),-0.006 (inactive),-0.054 (inactive),-0.02 (inactive),-0.037 (inactive),-0.453 (inactive),-0.004 (inactive),-0.244 (inactive),-0.013 (inactive),0.012 (inactive),
MAPK12 (UniProt P53778),-0.039 (inactive),-0.033 (inactive),-0.093 (inactive),-0.053 (inactive),0.008 (inactive),-0.074 (inactive),0.073 (inactive),0.003 (inactive),0.087 (inactive),0.024 (inactive),0.066 (inactive),0.201 (inactive),-0.046 (inactive),0.001 (inactive),0.388 (inactive),-0.005 (inactive),-0.025 (inactive),0.074 (inactive),-0.004 (inactive),0.207 (inactive)
LMBRD1 (UniProt Q9NUN5),0.075 (inactive),-0.055 (inactive),0.211 (inactive),-0.014 (inactive),0.226 (inactive),0.113 (inactive),-0.051 (inactive),-0.027 (inactive),-0.142 (inactive),0.033 (inactive),0.036 (inactive),0.026 (inactive),0.088 (inactive),-0.059 (inactive),-0.708 (active),-0.022 (inactive),-0.086 (inactive),,,0.088 (inactive)
MFSD1 isoform 6 (UniProt Q9H3U5),-0.011 (inactive),0.011 (inactive),0.006 (inactive),0.029 (inactive),-0.002 (inactive),-0.009 (inactive),0.018 (inactive),0.014 (inactive),0.059 (inactive),0.084 (inactive),0.017 (inactive),0.025 (inactive),-0.172 (inactive),0.055 (inactive),-0.427 (active),0.043 (inactive),0.08 (inactive),,,0.017 (inactive)
IP6K1 (UniProt Q92551),-0.054 (inactive),0.017 (inactive),-0.24 (inactive),0 (inactive),0.25 (inactive),-0.025 (inactive),-0.088 (inactive),0.142 (inactive),-0.083 (inactive),0.067 (inactive),0.05 (inactive),-0.154 (inactive),-0.159 (inactive),-0.295 (inactive),-0.667 (active),0.069 (inactive),0.095 (inactive),,,
MAGI1 (UniProt Q96QZ7),-0.022 (inactive),0 (inactive),-0.083 (inactive),0.049 (inactive),-0.008 (inactive),0.018 (inactive),-0.015 (inactive),-0.016 (inactive),0.012 (inactive),-0.047 (inactive),0.057 (inactive),-0.071 (inactive),0.014 (inactive),0.032 (inactive),-0.009 (inactive),0.01 (inactive),0.07 (inactive),0 (inactive),0.025 (inactive),-0.016 (inactive)
MASTL (UniProt Q96GX5),0.008 (inactive),0.045 (inactive),0.026 (inactive),-0.015 (inactive),-0.076 (inactive),0.124 (inactive),-0.087 (inactive),0.007 (inactive),,,-0.008 (inactive),-0.061 (inactive),0.001 (inactive),-0.393 (active),-0.028 (inactive),0.138 (inactive),,-0.001 (inactive),0.07 (inactive),0.022 (inactive)
MED17 (UniProt Q9NVC6),0.017 (inactive),0.064 (inactive),-0.077 (inactive),0.072 (inactive),-0.083 (inactive),,0.094 (inactive),-0.034 (inactive),-0.194 (inactive),-0.047 (inactive),,-0.371 (active),0.12 (inactive),-0.022 (inactive),-0.209 (inactive),0.119 (inactive),0.182 (inactive),-0.076 (inactive),0.124 (inactive),-0.056 (inactive)
MCL1 (UniProt Q07820),-0.225 (inactive),0 (inactive),-0.037 (inactive),-0.01 (inactive),-0.057 (inactive),0.027 (inactive),-0.121 (inactive),-0.161 (inactive),-0.039 (inactive),0 (inactive),0.095 (inactive),-0.036 (inactive),0.175 (inactive),-0.054 (inactive),-0.234 (inactive),0.295 (inactive),-0.117 (inactive),0.052 (inactive),-0.186 (inactive),0.091 (inactive)
MED8 isoform 2 (UniProt Q96G25),0.017 (inactive),-0.19 (inactive),-0.056 (inactive),0.035 (inactive),-0.031 (inactive),0.152 (inactive),-0.153 (inactive),-0.196 (inactive),,,0.038 (inactive),-0.216 (inactive),-0.013 (inactive),-0.081 (inactive),0.05 (inactive),0.06 (inactive),,-0.051 (inactive),-0.043 (inactive),0.016 (inactive)
KMT2C isoform 3 (UniProt Q8NEZ4),0.038 (inactive),-0.032 (inactive),0.006 (inactive),0.012 (inactive),0.078 (inactive),0.021 (inactive),-0.194 (inactive),-0.056 (inactive),0.003 (inactive),0.018 (inactive),0.007 (inactive),-0.02 (inactive),0.074 (inactive),-0.044 (inactive),-0.06 (inactive),0.191 (inactive),0.049 (inactive),,,0.002 (inactive)
KIF3B (UniProt O15066),-0.015 (inactive),0.016 (inactive),-0.015 (inactive),-0.108 (inactive),-0.02 (inactive),0.004 (inactive),-0.029 (inactive),0.077 (inactive),-0.101 (inactive),-0.039 (inactive),-0.029 (inactive),0.016 (inactive),-0.048 (inactive),0.018 (inactive),-0.021 (inactive),0.068 (inactive),-0.008 (inactive),0.06 (inactive),0.033 (inactive),
LYN isoform 2 (UniProt P07948),-0.387 (inactive),0.117 (inactive),-0.234 (inactive),-0.152 (inactive),0.146 (inactive),,,-0.163 (inactive),,,,-0.246 (inactive),,0.002 (inactive),-0.078 (inactive),,,0.04 (inactive),0.147 (inactive),-0.113 (inactive)
MAPK14 (UniProt Q16539),0.238 (inactive),0.106 (inactive),,-0.116 (inactive),-0.054 (inactive),0.001 (inactive),1.04 (active),0.174 (inactive),0.051 (inactive),-0.072 (inactive),0.016 (inactive),0.793 (active),1.52 (active),,-0.178 (inactive),-0.135 (inactive),0.062 (inactive),-0.048 (inactive),-0.09 (inactive),-0.234 (inactive)
